Bioassay records from PubChem BioAssay.
HttQ103 aggreg: reduces HttQ103-GFP aggregates in PC12 cells. PC12 HttQ103-GFP aggregates, Acumen cytometry, 40 h. Potency, µM (top dose mostly 46.1 µM), for the others: at the top dose activity change, negative = inhibition, most hits filed as inhibitors. 1.1% of 220,000 active; further: potency means the concentration at half of the fitted maximal effect; on the % scale 0 is the no-effect control and ±100 the full control effect; nearly all actives have a fitted effect of over 60% in size
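PC12 cells with ecdysone-inducible HTT exon1 Q103-GFP, induced by 100 nM tebufenozide, given compounds in a concentration series. GFP aggregates (1–25 um, 6 SD above background) counted in lysates by laser-scanning cytometry, 488 nm excitation.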
HTT ATP protect: cytoprotection in Huntington HTT-Q103 PC12 cell model. 0.14% of 230,000 active. PC12 HTT-Q103 induced, cytoprotection, ATP luminescence, 40 h. Potency, µM (highest dose often 56.4 µM), for inactives: cytoprotection (ATP increase), most hits filed as activators. AID 1471; further: potency means the concentration at half of the fitted maximal effect; % of control where 0% means no effect; nearly all actives have a fitted effect of over 45% in size
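ATP quantification (ATPlite) reports survival of PC12 cells in which tebufenozide, 100 nM final, switches on Htt exon 1 with 103 glutamines linked to GFP; compounds are titrated.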
HPGD block: inhibitors of human 15-hydroxyprostaglandin dehydrogenase (HPGD); P15428; purified HPGD, NADH fluorescence kinetic, PGE2 substrate; Potency, µM, without a hit: at the highest dose activity change, negative = inhibition, most hits filed as inhibitors; 4.3% of 150,000 active; active means well fitted inhibition curve with a large enough effect, not every such curve was filed as active; inconclusive means small, poorly fitted or top-dose-only effect, or another doubt; inactive means no such curve, though single readings can be large or run the other way; further: potency means the concentration at half of the fitted maximal effect; on the % scale 0 is the no-effect control and ±100 the full control effect
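20 nM HPGD preincubated 15 min at room temperature with compound in 50 mM Tris-HCl pH 8, 0.01% Tween 20. Started with 1 mM NAD+ and 30 uM prostaglandin E2; NADH fluorescence (360/450 nm) read 5 times over 30-s intervals, last minus first.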
PNC assembly inh: blocks assembly of the perinucleolar compartment; PC3M PTB-GFP, PNC prevalence imaging, 16 h; hits give low values; activity change (PNC), negative = inhibition, % at 10 µM; AID 2417; 3.1% of 140,000 active;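 active means readout at or below -70, meaning at least 70% loss of cells showing the perinucleolar compartment, a nuclear body marking cancer cells; inconclusive means readout between -30 and a set limit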;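 further: plate controls were DMSO wells for no effect and camptothecin positive control wells for full effect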
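Compounds are pinned in duplicate onto adhered PC3M cells stably expressing GFP-tagged PTB and incubated 16 h at 37 C. Cells are then fixed, nuclei stained with Hoechst, and PNC-positive cells counted.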
CBFb RUNX1 block: inhibitors of human CBF-beta and RUNX1 interaction | Potency, µM (highest dose often 59.8 µM), inactives show at the highest dose activity, negative = inhibition, most hits filed as inhibitors | AlphaScreen CBFb-His/RUNX1-biotin binding, biochemical | Q01196+Q13951 | AID 1477 | 230,000 tested, under 10 active; further: % of control where 0% means no effect
Target sequence (Q01196 whole entry, looked up): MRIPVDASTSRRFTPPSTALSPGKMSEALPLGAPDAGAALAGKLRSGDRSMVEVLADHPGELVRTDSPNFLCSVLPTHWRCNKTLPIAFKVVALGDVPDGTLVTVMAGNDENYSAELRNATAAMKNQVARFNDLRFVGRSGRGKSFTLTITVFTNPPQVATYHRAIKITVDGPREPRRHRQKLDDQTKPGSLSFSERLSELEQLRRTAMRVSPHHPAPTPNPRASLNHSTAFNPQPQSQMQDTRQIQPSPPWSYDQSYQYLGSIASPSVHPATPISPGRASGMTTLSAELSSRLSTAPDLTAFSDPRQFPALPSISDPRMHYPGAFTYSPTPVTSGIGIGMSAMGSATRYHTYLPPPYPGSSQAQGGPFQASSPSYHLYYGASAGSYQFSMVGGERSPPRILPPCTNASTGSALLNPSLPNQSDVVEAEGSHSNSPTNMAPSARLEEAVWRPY
Target sequence (Q13951 whole entry, looked up): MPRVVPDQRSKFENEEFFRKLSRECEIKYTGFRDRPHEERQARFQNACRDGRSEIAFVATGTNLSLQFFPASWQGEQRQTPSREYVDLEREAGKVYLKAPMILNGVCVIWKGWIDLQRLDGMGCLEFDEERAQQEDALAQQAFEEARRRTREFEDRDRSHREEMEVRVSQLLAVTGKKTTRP
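Room-temperature protein-protein interaction test with 30 nM each of His-tagged CBF-beta and biotinylated RUNX1, 15 min with compound, then 90 min with nickel plus streptavidin beads. Signal read in AlphaScreen mode.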
ALDH1A1 block: inhibitors of human aldehyde dehydrogenase 1A1; AID 1030; 7.3% of 220,000 active; Potency, µM (top dose mostly 75.3 µM), for inactives: at the highest dose activity, negative = inhibition, usual class: inhibitors; Purified ALDH1A1, NADH fluorescence, propionaldehyde substrate; active means well fitted inhibition curve with a large enough effect, not every such curve was filed as active; inconclusive means small, poorly fitted or top-dose-only effect, or another doubt; inactive means no such curve, though single readings can be large or run the other way;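 further: potency means the concentration at half of the fitted maximal effect; plate controls were no enzyme wells and a reference inhibitor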
Starred values were filed as active, the others as inactive; ? = inconclusive; . = not tested or not shown; [ ] = another dose, or the depositor's remark. Most compounds without a hit are left out; they make up all but 11% or so of the library. Unless noted, the call rests on the fitted dose curve; in most records, active means well fitted curve in the direction sought with a large enough effect; inconclusive means small, poorly fitted or top-dose-only effect, or another doubt; inactive means no such curve, though single readings can be large; an effect the other way counts as inactive or inconclusive.

SMILES	HttQ103 aggreg	HTT ATP protect	HPGD block	PNC assembly inh	CBFb RUNX1 block	ALDH1A1 block
CCNc1sc(C(=O)c2cccs2)c(N)c1-c1nc2ccccc2s1	-35.1%	0.6%	-17.7%	40.5	.	?
COC(=O)CCN(Cc1ccco1)S(=O)(=O)c1ccc(F)cc1Br	.	.	.	.	8.3%	.
CN1c2ccccc2C(=O)N2CCc3c([nH]c4ccccc34)C21 (configuration not stated)	.	.	.	.	-10.6%	.
CCc1cc2c(nc1CC)CCN(CC/C(C)=N/OC[C@@H](O)COCc1ccco1)C2	.	?	.	.	5.6%[13.1 µM]	16.0%[13.5 µM]
CCOC(=O)c1ccc(NC(=O)CSc2nc(C)cc(=O)[nH]2)cc1	6.8%	-18.0%	28.2µM*	-23.9	-22.9%	-2.5%
OC(c1ccccc1)c1nc2ccccc2s1 (configuration not stated)	-5.6%	-22.3%	15.8µM*	-28.6	-5.3%	6.5%
S=P(c1ccc(N2CCOCC2)cc1N1CCOCC1)(N1CCOCC1)N1CCOCC1	-2.4%	10.0%[10 µM]	25.1µM*	?	3.2%	28.2µM*
O=c1cc(-c2ccccc2F)oc2ccccc12	-24.5%	10.9%[1.9 µM]	12.6µM*	4.2	-2.9%	-2.3%
O=C(Nn1c(-c2ccc(Br)cc2)nc2ccccc2c1=O)c1ccncc1	4.6%	-49.0%	.	.	-6.7%	1.1%
NS(=O)(=O)c1ccc(NC(=O)c2cc(-c3cccs3)nc3ccccc23)cc1	21.9%	-7.9%[10 µM]	?	-115.1*	-1.5%	?
CCOc1cc(/C=C2\SC(=N)N(c3nonc3N)C2=O)ccc1OCC(N)=O	-22.4%	28.2%[10 µM]	12.6µM*	17.1	2.5%	-18.2%
COc1cccc(NC(=O)CN2CCN(S(=O)(=O)c3ccc(F)cc3)CC2)c1	32.0%	9.8%	1.0%	-111.3*	-18.2%	10.3%
NS(=O)(=O)c1ccc(NS(=O)(=O)c2ccc(NC(=S)Nc3ccccc3)cc2)cc1	-2.6%	11.4%[10 µM]	-11.7%	-5.7	-0.9%	?
O=C(NNc1cccc(Cl)n1)Nc1cccc(C(F)(F)F)c1	-22.6%	.	-16.5%	42.4	6.1%	20µM*
Cc1ccc(N=C2NC(=O)S/C2=C\c2ccco2)cc1	10.1%	-12.1%[1.9 µM]	22.4µM*	0.9	-3.8%	0.0%
Cc1cc2ncn(CC(=O)O)c2cc1C	.	9.1%[10 µM]	-10.0%	.	.	1.3%[13.5 µM]
NC(=O)Oc1ccc(Cc2ccccc2)cc1	9.2%	-22.2%	.	.	.	.
O=C1c2ccccc2C(O)(Cc2ccccc2)N1C1CCCCC1 (configuration not stated)	-17.6%	-17.1%	-12.5%	?	2.9%	22.4µM*
CCOC(=O)c1cnc2ccc(C(=O)OC)cc2c1Nc1ccc(C(=O)O)cc1	12.7%[9.22 µM]	14.9%[10 µM]	.	.	0.1%	4.0%
CC(C)(C)OC(=O)[C@H](C1N[C@@H](C(=O)O)C(C)(C)S1)N1C(=O)c2ccccc2C1=O (some centres not stated)	.	.	-1.4%	.	.	3.4%[13.5 µM]
O=C(/C=C/c1ccc(Cl)cc1Cl)NCCSCc1ccccc1	-9.3%	1.5%[10 µM]	14.1µM*	?	-24.1%	-9.8%
Cc1c(C(=O)NCCO)[n+](=O)c2ccccc2n1[O-]	9.0%	6.9%	.	.	.	.
Cc1cc(=O)oc2ccc(OCC(=O)N3CCc4ccccc43)cc12	4.4%	-17.7%	-19.6%	12.6	0.4%	15.8µM*
CCc1nc(SCC(=O)NCCc2ccccc2)c2oc3ccccc3c2n1	2.6%	-21.5%	-14.5%	3.5	1.0%	-4.4%
COc1ccc(-c2csc(-c3ccc(C(=O)O)cc3)n2)cc1	-8.9%	-71.6%	.	.	4.3%	?
SMILES	HttQ103 aggreg	HTT ATP protect	HPGD block	PNC assembly inh	CBFb RUNX1 block	ALDH1A1 block
Cc1ccc(-c2cc(C(F)F)n3ncc(C(=O)N4CCc5ccccc5C4)c3n2)cc1	3.6%[9.22 µM]	20.2%[10 µM]	.	.	3.1%	-5.6%
COc1ccc(C2C(=O)c3ccccc3C2=Nc2ccc(Br)cc2)cc1 (configuration not stated)	-12.4%	5.6%	7.08µM*	67.1	5.8%	28.2µM*
CCc1ccc(-c2cc(C(=O)Nn3cnnc3)c3ccccc3n2)cc1	5.2%	-133.6%[10 µM]	-22.4%	-81.7*	0.0%	?
Cc1ccc(N)c2c1OCCC2=O	-11.6%	.	-6.4%	-117.9*	8.4%	-6.2%
Cn1cccc1C(=O)N1CCC2(CCCN(c3ccccc3)C2)CC1	.	-0.6%	-13.5%	.	.	?
COc1ccc(-c2cnc(N)n2CC2CCCO2)cc1 (configuration not stated)	?	-0.6%	-18.1%	?	-24.3%	39.8µM*
CCOc1cc(/C=C2/SC(=S)N(CC3CCCO3)C2=O)ccc1O (configuration not stated)	9.7%[9.22 µM]	7.1%[10 µM]	.	.	-10.7%	0.447µM*
COc1cccc(C(=O)N(Cc2ccco2)Cc2cc3cccc(C)c3[nH]c2=O)c1	-9.9%	-15.6%	.	?	-0.4%	14.1µM*
COc1ccc(CCNC(=O)C2CCN(Cc3nc(-c4cccc(Cl)c4)oc3C)CC2)cc1OC	-28.5%	-45.5%[0.074 µM]	-5.9%	-83.4*	-1.0%	-4.0%
CC/C(=C1/C(=O)CC(C)(C)C(C(=O)OC)C1=O)N1CCCC1 (configuration not stated)	6.0%	-2.8%[0.074 µM]	0.0%	-14.0	4.5%	2.6%
c1coc(-c2ncc[nH]2)c1	20.1%	-37.6%	-11.0%	-97.2*	-3.8%	17.8µM*
CCCCNC(=S)NNC(=O)c1csc(C)c1CC	12.4%	15.2%[10 µM]	-18.3%	49.8	0.8%	3.8%
CC1(C)Cc2c(C#N)c(N3CCN(C(=O)c4ccco4)CC3)nc(-c3ccco3)c2CS1	23.7%	25.4%[10 µM]	?	143.7	3.8%	2.1%
COC(=O)c1c(NC(=O)COC(=O)Cn2cnc3ccccc32)sc2c1CCCC2	-13.2%	41.2%[1.9 µM]	-19.9%	-28.6	3.8%	14.1µM*
COc1cc(O)ccc1C(C)=O	.	.	-4.5%	.	.	0.0%
CCOC(=O)CCc1nc2ccccc2[nH]1	6.5%	-13.7%	-1.0%	?	8.6%	-4.6%
Nc1nc(=O)n(C2OC(CO)C(O)C2O)cc1Cl (configuration not stated)	.	.	-4.5%	.	.	5.2%
N#CCCn1c(=O)cnc2cnc(Nc3ccccc3)nc21	.	-9.4%	-19.9%	.	.	-9.1%
CC(C)n1c2ccccc2c2nnc(SCC(=O)Nc3ccccc3C(=O)O)nc21	13.4%	-2.2%	.	.	7.8%	?
O=C1c2ccccc2C(O)(O)[C@@]1(O)[C@]1(O)C(=O)c2ccccc2C1(O)O	.	3.4%[10 µM]	0.7%	.	.	0.251µM*
COc1ccc(C2C3=C(CCCC3=O)Nc3nc(SCc4ccc(C(=O)O)cc4)nn32)cc1OC (configuration not stated)	-7.3%	0.9%	?	51.4	-6.7%	?
CCCCCCCCCCOCC(O)CN (configuration not stated)	?	-26.0%	.	.	.	.
CCc1cc(C(=O)c2ccc(OC)cc2)c(NC(=O)CN2CCCC2)s1	3.8%[9.22 µM]	0.8%[10 µM]	.	.	-25.7%	10µM*
